Like-named read-outs stand apart in the source and are kept apart here.

Parameters in all cases: species or system human, MV4-11 + K-562 + COLO205 + SK-N-BE2 + OVCAR-8
In one test the test system is ACVR2B. Particulars: read-out: apparent Kd, compound concentrations: 100 nM and 1000 nM (sheet 'Samples'), n = 1.
A further test deals with SIK3. Particulars: read-out: apparent Kd; compound concentrations: 100 nM and 1000 nM (sheet 'Samples'), CATDS: 5.0355620048332002E-2; n = 1.
The subject of another test is CDK7. Particulars: read-out: apparent Kd; compound concentrations:100 nM and 1000 nM (sheet 'Samples'); n = 1.
The next test relates to ERCC2. Particulars: read-out: apparent Kd, n = 1.
The subject of a further test is NUAK1. Particulars: read-out: apparent Kd, n = 1.
The next test relates to CSNK1A1. Particulars: read-out: apparent Kd, n = 1.
A further test relates to MAPK10. Particulars: read-out: apparent Kd, n = 1.
The test system of the next test is PIM2. Particulars: read-out: apparent Kd; compound concentrations:100 nM and 1000 nM (sheet 'Samples'); n = 1.
In a further test the test system is PKN3. Particulars: read-out: apparent Kd, n = 1.
For the next test, the system named is STK10. Particulars: read-out: apparent Kd, n = 1.
For the next test, the system named is ERBB3. Particulars: read-out: apparent Kd, compound concentrations: 100 nM and 1000 nM (sheet 'Samples'), n = 1.
The subject of another test is ADCK3. Particulars: read-out: apparent Kd, compound concentrations: 100 nM and 1000 nM (sheet 'Samples'), n = 1.
For a further test, the system named is AURKA. Particulars: read-out: apparent Kd, compound concentrations: 100 nM and 1000 nM (sheet 'Samples'), n = 1.
In the next test the test system is MAPK11. Particulars: read-out: apparent Kd, n = 1.
A further test relates to CDK4. Particulars: read-out: apparent Kd, n = 1.
In another test the test system is LIMK1. Particulars: read-out: apparent Kd, compound concentrations: 100 nM and 1000 nM (sheet 'Samples'), n = 1.
The next test concerns EPHB3. Particulars: read-out: apparent Kd; compound concentrations: 100 nM and 1000 nM (sheet 'Samples'), CATDS: 6.3203902610818402E-2; n = 1.
The next test has as its system PIK3CG. Particulars: read-out: apparent Kd; compound concentrations: 100 nM and 1000 nM (sheet 'Samples'), CATDS: 3.2678630734210498E-2; n = 1.
Another test relates to SYK. Particulars: read-out: apparent Kd; compound concentrations: 100 nM and 1000 nM (sheet 'Samples'), CATDS: 2.2434221169995199E-2; n = 1.
Where [1] appears, read: compound concentrations:100 nM and 1000 nM (sheet 'Samples').

Turning to `Fc1cc(Cl)ccc1Nc1ccnc2cc(-c3ccc(CN4CCOCC4)o3)ccc12` [GW560109X], the potency estimated from few doses was 673 nM in the test with ACVR2B (CATDS: 7.2197051902398501E-2) and 1910 nM in the test on SIK3.
Turning to `COc1cc2ncn(-c3cc(OCCCc4ccccc4)c(C(N)=O)s3)c2cc1OC` [GSK205189A], the potency estimated from few doses is 79.1 nM with CDK7, 39.9 nM in the test with ERCC2 (setting [1]) and 1770 nM with NUAK1 (setting [1]).
In the case of `Fc1ccc(-c2c(-c3ccncc3)[nH]c3nccnc23)cc1` [RO1155697-000], the potency estimated from few doses in the test with CSNK1A1 (setting [1]) was 667 nM; with MAPK10 (setting [1]), 869 nM; with PIM2, 1070 nM; in the test with PKN3 (setting [1]), 31.1 nM.
Regarding `COc1cc2ncn(-c3cc(OCc4cccs4)c(C(N)=O)s3)c2cc1OC` [GSK312948A], the potency estimated from few doses in the test with STK10 (setting [1]) was 109 nM.
Consider `COc1cccc(-n2cnc3c(N/N=C/c4ccncc4)ncnc32)c1` [GW813360X], for which the potency estimated from few doses in the test with ERBB3 (CATDS: 0.18333833775407599) is 961 nM.
With `CN1CCN(c2ccc(Nc3nc(N)c(C(=O)c4ccc5c(c4)OCCO5)s3)cc2)CC1` [RO0505124-000], the potency estimated from few doses with ADCK3 (CATDS: 0.21536092464867401) is 935 nM.
For the compound `CNC(=O)c1ccccc1Nc1nc(Nc2cccc(CS(C)(=O)=O)c2)ncc1C.O=CO` [GSK1520489A], the potency estimated from few doses with AURKA (CATDS: 6.1882254370992797E-2) was 16.9 nM; in the test on MAPK10 (compound concentrations: 100 nM and 1000 nM (sheet 'Samples'), CATDS: 1.2611209241053301E-2), 502 nM; in the test with NUAK1 (compound concentrations: 100 nM and 1000 nM (sheet 'Samples'), CATDS: 1.6678428283329098E-2) it was 217 nM; in the test with STK10 (compound concentrations: 100 nM and 1000 nM (sheet 'Samples'), CATDS: 2.4296695352096099E-2) it was 88.5 nM.
Turning to `CNc1nccc(-c2c(-c3ccc(F)cc3)ncn2C2CCN(C)CC2)n1` [SB-222903], the results for the potency estimated from few doses with CSNK1A1 (setting [1]), in the test with MAPK10 (setting [1]) and in the test with MAPK11 (setting [1]) were 139 nM, 976 nM and 1080 nM, respectively.
In the case of `COc1cc2nccc(Nc3ccc(Oc4ccccc4)cc3)c2cc1OC.Cl` [GI261656A], the potency estimated from few doses in the test on ERBB3 (CATDS: 4.9978680002658399E-2) is 623 nM.
Take `CC(=O)N1CCN(c2ccc(Nc3nccc(-c4sc(C(C)C)nc4-c4cccc(NS(=O)(=O)c5ccccc5)c4)n3)cn2)CC1` [GSK1645872A]: the potency estimated from few doses is 570 nM in the test with ADCK3 (CATDS: 3.3548638845590201E-2); 1530 nM in the test on CDK4 (compound concentrations: 100 nM and 1000 nM (sheet 'Samples'), CATDS: 2.3530905499939799E-2); 111 nM with LIMK1 (CATDS: 9.09760903229518E-2).
As for `CC(=O)c1c(-c2ccncc2)[nH]c(-c2ccncc2)c1C` [GW493036X], the potency estimated from few doses with CSNK1A1 (compound concentrations: 100 nM and 1000 nM (sheet 'Samples'), CATDS: 4.1725323261606301E-2) is 874 nM; with PKN3 (setting [1]) it was 1070 nM.
In the case of `N#Cc1cnc2cc(-c3cnc(CNCCN4CCOCC4)s3)ccc2c1Nc1ccc(Oc2ccccc2)cc1` [GW664114X], in the test with ERBB3 (CATDS: 9.1270292154097404E-2), the potency estimated from few doses is 245 nM.
`Cc1ccc(O)cc1Nc1ccnc2ccc(C(C)(C)C)cc12` [GW856805X]: the potency estimated from few doses in the test with ACVR2B (CATDS: 2.76899291361602E-2) was 1250 nM; in the test on EPHB3 it was 31.7 nM.
In the case of `COc1cc2ncn(-c3cc(OCc4ccncc4)c(C(N)=O)s3)c2cc1OC` [GSK336313A], the potency estimated from few doses with STK10 (setting [1]) was 1930 nM.
Turning to `N#Cc1cccc(Nc2nccc(-c3cnn4ncccc34)n2)c1` [GW778894X], the potency estimated from few doses in the test with CDK4 (setting [1]) is 1830 nM; in the test with CDK7, 373 nM; with CSNK1A1 (setting [1]), 731 nM; in the test with ERCC2 (setting [1]) it was 780 nM; in the test with NUAK1 (setting [1]), 792 nM.
For `CS(=O)(=O)Cc1ccc(Nc2nccc(-c3c(-c4cccc(NC(=O)c5c(F)cccc5F)c4)nn4ccccc34)n2)cc1` [GSK323543A], the potency estimated from few doses with ERCC2 (compound concentrations: 100 nM and 1000 nM (sheet 'Samples'), CATDS: 6.1110797752593003E-2) is 1570 nM.
As to `O=S(=O)(CCOCc1ccc(-c2ccc3ncnc(Nc4ccc(OCc5cccc(F)c5)c(Cl)c4)c3c2)o1)c1ccccc1` [GW615311X], the potency estimated from few doses was 1020 nM in the test with AURKA (CATDS: 3.2222679542607199E-2); 1500 nM in the test with LIMK1 (CATDS: 2.6639361665983699E-2); 1070 nM in the test with MAPK10 (compound concentrations: 100 nM and 1000 nM (sheet 'Samples'), CATDS: 3.14341615066977E-2); 1650 nM in the test on MAPK11 (compound concentrations: 100 nM and 1000 nM (sheet 'Samples'), CATDS: 2.56124612703456E-2); 992 nM in the test with PIK3CG; 2200 nM in the test on PKN3 (compound concentrations: 100 nM and 1000 nM (sheet 'Samples'), CATDS: 2.28065209428794E-2). For the same compound, the potency estimated from few doses with SYK was 2300 nM.
